Where “and” joins values, the source holds several entries; their conditions need not be identical. Equal entries are not always repeated. Out of some 5,500 compounds screened, about 2,000 (36%) were called active. Another 18% or so got no clear call; they are omitted. No stated cut-off is given here; in the data, active means normalized growth mostly below about 0.91 (no sharp cut-off); inconclusive means no clear call, values can overlap the other calls; inactive means mostly above about 0.92. The list shows a part of the results.
Test: chemical genetic growth profiling, strain panel (AID 1159580);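 further: tested at 20 µM; growth read once vehicle control cultures reached saturation at 30 °C; 1 = growth at the plate median or of vehicle wells; lower values mean less growth of the strain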
Details: S. cerevisiae deletion strains, growth OD

Measured: normalized growth

O=C1C[C@@H](c2ccc(O)cc2)Oc2cc(O)cc(O)c21
inactive: locus YAL013W, strain DEP1, hits give low values 1.02 | locus YAL021C, strain ccr4, hits give low values 0.987 | locus YAL026C, strain drs2, hits give low values 0.969 | locus YAL030W, strain snc1, hits give low values 0.953 | locus YBL061C, strain skt5, hits give low values 0.974 | locus YBR009C, strain hhf1, hits give low values 0.959 | locus YBR021W, strain FUR4, hits give low values 0.995 | locus YBR023C, strain chs3, hits give low values 0.955 | locus YBR171W, strain sec66, hits give low values 0.989 | locus YBR229C, strain ROT2, hits give low values 1.02 | locus YBR231C, strain swc5, hits give low values 0.972 | locus YBR279W, strain paf1, hits give low values 0.97 | locus YCL011C, strain gbp2, hits give low values 0.952 | locus YCL016C, strain dcc1, hits give low values 0.969 | locus YCL029C, strain bik1, hits give low values 1.03 | locus YCL061C, strain MRC1, hits give low values 0.979 | locus YCL069W, strain vba3, hits give low values 0.966 | locus YCR088W, strain abp1, hits give low values 0.955 | locus YDL005C, strain med2, hits give low values 0.978 | locus YDL035C, strain GPR1, hits give low values 1.01 | locus YDL040C, strain nat1, hits give low values 0.976 | locus YDL074C, strain BRE1, hits give low values 1.01 | locus YDL101C, strain DUN1, hits give low values 1.01 | locus YDL134C, strain PPH21, hits give low values 1.01 | locus YDL185W, strain tfp1, hits give low values 1.01 | locus YDL192W, strain arf1, hits give low values 1.01 | locus YDR001C, strain nth1, hits give low values 0.964 | locus YDR069C, strain doa4, hits give low values 0.944 | locus YDR101C, strain arx1, hits give low values 1.01 | locus YDR137W, strain rgp1, hits give low values 0.955 | locus YDR150W, strain NUM1, hits give low values 1.01 | locus YDR159W, strain sac3, hits give low values 0.942 | locus YDR162C, strain NBP2, hits give low values 1.01 | locus YDR195W, strain ref2 0.931 | locus YDR297W, strain sur2, hits give low values 0.97 | locus YDR318W, strain mcm21, hits give low values 1.01 | locus YDR334W, strain swr1, hits give low values 0.962 | locus YDR335W, strain msn5, hits give low values 0.979 | locus YDR388W, hits give low values 1.01 | locus YDR392W, strain spt3, hits give low values 0.862 | locus YDR502C, strain sam2, hits give low values 1.01 | locus YEL003W, strain gim4, hits give low values 0.977 | locus YEL037C, strain rad23, hits give low values 0.968 | locus YEL061C, strain CIN8 (second series), hits give low values 0.949 | locus YEL061C, strain CIN8, hits give low values 1.01 | locus YER015W, strain faa2, hits give low values 0.982 | locus YER016W, strain bim1, hits give low values 0.971 | locus YER110C, hits give low values 1.02 | locus YER111C, strain swi4, hits give low values 0.958 | locus YER155C, strain BEM2 (second series), hits give low values 0.875 | locus YER155C, strain BEM2, hits give low values 1.01 | locus YER167W, strain BCK2, hits give low values 1.01 | locus YFR010W, strain ubp6, hits give low values 0.924 | locus YGL078C, strain dbp3, hits give low values 1.02 | locus YGL086W, strain mad1, hits give low values 1.01 | locus YGL167C, strain pmr1, hits give low values 0.949 | locus YGL173C, strain kem1, hits give low values 0.969 | locus YGL227W, strain vid30, hits give low values 0.948 | locus YGL240W, strain doc1, hits give low values 0.944 | locus YGL248W, strain PDE1, hits give low values 1.01 | locus YGL253W, strain hxk2, hits give low values 0.983 | locus YGR078C, strain PAC10, hits give low values 1.01 | locus YGR135W, strain pre9, hits give low values 1 | locus YGR229C, strain SMI1, hits give low values 1.01 | locus YGR252W, strain gcn5, hits give low values 0.988 | locus YHR013C, strain ard1, hits give low values 0.933 | locus YHR027C, strain rpn1, hits give low values 0.971 | locus YHR030C, strain SLT2, hits give low values 1.01 and 0.975 | locus YHR079C, strain IRE1 (second series), hits give low values 1.01 | locus YHR079C, strain IRE1, hits give low values 0.977 | locus YHR094C, strain hxt1, hits give low values 1 | locus YHR129C, strain ARP1, hits give low values 1.01 | locus YHR142W, strain chs7, hits give low values 0.942 | locus YHR200W, strain rpn10, hits give low values 1.01 | locus YIL066C, strain RNR3, hits give low values 1.02 | locus YIL073C, strain SPO22, hits give low values 1.05 | locus YIL125W, strain kgd1, hits give low values 1.01 | locus YIR030C, strain dcg1, hits give low values 1.02 | locus YJL092W, strain hpr5, hits give low values 0.977 | locus YJL095W, strain BCK1 (second series), hits give low values 0.976 | locus YJL095W, strain BCK1, hits give low values 0.997 and 0.98 | locus YJL115W, strain asf1, hits give low values 0.964 | locus YJL129C, strain trk1, hits give low values 0.947 | locus YJL134W, strain LCB3, hits give low values 1.01 | locus YJL154C, strain vps35, hits give low values 0.967 | locus YJL164C, strain tpk1, hits give low values 0.97 | locus YJL166W, strain qcr8, hits give low values 0.968 | locus YJL168C, strain set2, hits give low values 1.02 | locus YJL187C, strain SWE1 (second series), hits give low values 1.02 | locus YJL187C, strain SWE1, hits give low values 0.965 | locus YJR043C, strain POL32, hits give low values 1.01 | locus YJR066W, strain TOR1, hits give low values 0.935

— PubChem BioAssay AID1159580 (chemical genetic matrix, 2015)
